According to PubChem BioAssay AID493169 (National Center for Advancing Translational Sciences (NCATS), 2011):
Records with an inconclusive call do not appear. Values without a mark were called inactive. The source made the active and inactive calls. The call rests on the fitted dose curve; in most records, active means well fitted inhibition curve with a large enough effect; inconclusive means small, poorly fitted or top-dose-only effect; inactive means flat fitted curve, though single readings scatter.

Assay: CHOP2 Reporter Counterscreen Assay for Inhibitors of Ubiquitin-specific Protease USP2a;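 further: activated enterokinase alone at 50 pM in a cell-free format rather than USP2a or CHOP2; nearly all actives have a fitted effect of over 55% in size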
Settings: purified enterokinase, fluorogenic substrate, 485/531 nm; series mostly up to 38.3 µM; activity change, negative = inhibition: at the top concentration
In short: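 Cell-free counterscreen with pre-activated enterokinase alone (50 pM final) in 20mM Tris-HCl pH 8.0, 2mM CaCl2, 2mM beta-mercaptoethanol, 0.05% CHAPS; compound preincubation 30 min RT, reporter substrate 25nM final, fluorescence read after 10 min (Ex 485/Em 531).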
On the % scale 0 is the no-effect control and ±100 the full control effect; potency means the concentration at half of the fitted maximal effect.

SMILES | activity change, negative = inhibition | Potency
COCCN1Cc2cccc(C(=O)N3CCN(c4cc(C)ccc4C)CC3)c2C1=O | -2.08% | –
Cc1ccc([C@H]2C(C(=O)O)=CC[C@@H](c3ccc(Cl)cc3)N2S(=O)(=O)c2ccc(C)cc2)cc1 | -10.9% | –
COc1ccc(CC(=O)c2ccccc2C(=O)O)cc1 | 5.34% | –
COc1ccc2[nH]c(=O)c(CN(C)C(=O)C3CCCCC3)cc2c1 | -2.09% | –
O=C(O)CC(C(=O)O)N1C(=O)/C(=C/C=C/c2ccco2)SC1=S (stereo not given) | – | 3.55 µM (active)
CC(/C=N/NC(=O)c1cc(-c2cccs2)[nH]n1)=C\c1ccccc1 | -6.36% | –
COc1ccc(-n2c(SCC(=O)N3CCN(c4ccccc4)CC3)nc3c(c2=O)SCC3)cc1 | -4.64% | –
CCOC(=O)COc1c(OC)cc(Cl)cc1C1Nc2ccccc2C(=O)N1c1ccccc1 (stereo not given) | -2.56% | –
COc1ccc(NC(=S)NC(=O)/C=C/c2ccco2)cc1 | -2.95% | –
Cc1ccc(C2=N/C(=C\c3c(C)nn(-c4ccccc4)c3N3CCCC3)C(=O)O2)cc1 | 16.3% | –
CC(=O)N1c2c(cc(Br)cc2S(=O)(=O)NCc2cccnc2)CC1C (stereo not given) | 2.91% | –
CCN=C1SC(C(=O)Nc2cccc(OCC)c2)CC(=O)N1CC (stereo not given) | 0.255% | –
COc1cc(OC)cc(-c2c(C#Cc3ccsc3)c3cc(-c4ccc(OC)c(OC)c4)ccc3n2C)c1 | 5.46% | –
CCN(CC)S(=O)(=O)c1ccc(Cl)c(NC(=O)COC(=O)c2c(C)noc2C)c1 | 0.267% | –
Cc1nc2cc3ccccc3cc2c(=O)[nH]1 | -3.45% | –
Cc1ccc(C)n1-c1cc(S(=O)(=O)N2CCOCC2)ccc1N1CCCC1 | 5.06% | –
CC(C)(C)[C@H]1COC(=O)[C@@H](Cc2ccc(F)cc2)C/C=C\C[C@@H](CC(=O)N[C@H](CO)Cc2ccccc2)C(=O)N1 | -3.42% | –
CCOc1cc(/C=C2\C(=O)N(c3nc(-c4ccc(Br)cc4)cs3)N=C2c2ccccc2)ccc1O | – | 4.47 µM (active)
O=S(=O)(NC1CCSc2ccccc21)c1ccccc1 (stereo not given) | -0.783% | –
COc1cc(/C=C/C(=O)OCC(=O)NC(=O)NCc2ccco2)ccc1OC(F)F | -19.8% | –

SMILES | activity change, negative = inhibition | Potency
Cc1n[nH]c(C)c1S(=O)(=O)N1CCCC(C(=O)Nc2nccs2)C1 (stereo not given) | 1.87% | –
Cc1ccc(C)c(S(=O)(=O)N2CCN(C(=O)/C=C/c3ccco3)CC2)c1 | – | 11.2 µM (active)
COc1cccc(NC(=O)Cc2ccccc2)c1 | 8.41% | –
Cc1onc(-c2ccccc2)c1C(=O)N1CCN(C)CC1 | 1.29% | –
CCc1ccccc1OCC(=O)Nc1ccc(N2CCCC2)cc1C | – | 10 µM (active)
CN(c1cccc(NC(=O)Nc2cccc(Cl)c2)c1)S(C)(=O)=O | -0.746% | –
COC1=CCC2([N+](=O)[O-])CN(CCO)CC1([N+](=O)[O-])C2 (stereo not given) | -0.623% | –
Cn1c(=O)[nH]c(=O)c2c1nc(NCc1ccccc1)n2CCCc1ccccc1 | 1.28% | –
CCCCCCCCCCOC(=O)Cn1c(COc2ccc(Cl)cc2)[n+](C)c2ccccc21 | – | 8.91 µM (active)
COc1ccc(C(=O)N/C(=C\c2cccs2)C(=O)N2CCN(C)CC2)cc1OC | 0.95% | –
CCCCCCCCCCOC(=O)Cn1c(COc2ccc(C)cc2)[n+](C)c2ccccc21 | – | 5.62 µM (active)
Cc1csc(NC(=O)CCn2c(=O)sc3ccccc32)n1 | 2.39% | –
CCC(C)(C)n1nnnc1C(c1ccc(C)cc1)N1CCCC1 (stereo not given) | 0.491% | –
O=C(C1CCCN(S(=O)(=O)c2cccc3cccnc23)C1)N1CCN(c2ccccc2F)CC1 (stereo not given) | -2.24% | –
Cc1ccc(SCC(=O)NCC(C)C)cc1 | 6.35% | –
Cc1cc(N2CCOCC2)nc(SCC(=O)c2ccc(Cl)cc2)n1 | 4.72% | –
COc1ccc(CCN2C(=O)/C(=C\c3ccco3)SC2=S)cc1OC | -0.0556% | –
COc1ccccc1-c1nnc(SCC(=O)Nc2nc(-c3ccccc3)cs2)n1C | -2.53% | –
O=C(COC(=O)/C=C/c1ccc(Cl)cc1)NC1CC1 | 1.41% | –
O=C(O)CCn1c(C2CCCCC2)nc2ccccc21 | -2.37% | –
